Screening data (PubChem BioAssay)
C diff HTS: C. difficile growth inhibition. Clostridium difficile clinical isolate growth, OD600, 24 h; active compounds read low. growth activity, negative = inhibition, % at 16 µg/mL (by protocol). 0.25% of 86,000 active. AID 1259249;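 active = mean growth activity at or below -80% and every replicate also at or below -80%; inconclusive = mean at or below -80% but some replicate above -80%; inactive = mean growth activity above -80%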
T cruzi growth-1: T. cruzi proliferation inhibition | T. cruzi beta-gal in NIH3T3, GalScreen luminescence, 90 h | inhibition, % at 8.34 µM | 5.9% of 77,000 active | AID 624255;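 active = mean inhibition above about 93%, with at least 55% of replicates each passing it, limit read from the data, passing the limit was not always enough; inconclusive = only one of those two conditions holds; inactive = neither condition holds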
T cruzi growth-2: inhibitors of T. cruzi proliferation | shares compounds with T cruzi growth-1 | T. cruzi beta-gal in NIH3T3, GalScreen luminescence, 90 h | inhibition, % at 8.35 µM | 72% of 5,600 active | AID 651739;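 active = mean replicate inhibition above about 95% and at least 55% of replicates individually reaching it, limit read from the data; inconclusive = only one of the two criteria is met; inactive = neither criterion is met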
T cruzi growth-3: blocks T. cruzi growth in NIH3T3 host cells. shares compounds with T cruzi growth-1. inhibition, % at 2.09 µM. T. cruzi beta-gal in NIH3T3, GalScreen luminescence, 90 h. 21% of 5,600 active;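 active = mean inhibition above about 95%, with at least 55% of replicates also reaching it, limit read from the data; inconclusive = meets just one of the two conditions; inactive = meets neither condition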
3T3 cytotox: NIH/3T3 (mouse) viability loss; shares compounds with T cruzi growth-1; AID 651742; cytotoxicity (signal decrease), % at 8.35 µM; 14% of 5,600 active; NIH/3T3 viability, CellTiter-Glo ATP luminescence, 90 h;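 active = mean signal decrease across replicates above about 35% based on untreated-well scatter, with enough replicates individually passing, limit read from the data; inconclusive = no rule stated though some were filed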
3T3 cytotox 2: cytotoxicity in mouse NIH/3T3 fibroblasts | AID 651744 | shares compounds with T cruzi growth-1 | NIH/3T3 viability, CellTiter-Glo ATP luminescence, 90 h | 56% of 5,600 active | inhibition, % at 24.9 µM;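 active = mean loss of cell viability signal at or above a set limit, and enough replicates individually reaching it; inconclusive = meets only the mean limit or only the replicate share; inactive = meets neither condition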
A number is an active result; 0 = inactive; ? = inconclusive; - = no result given. This excerpt belongs to a sample that is enriched for hits.

SMILES	C diff HTS	T cruzi growth-1	T cruzi growth-2	T cruzi growth-3	3T3 cytotox	3T3 cytotox 2
Cc1noc(C)c1NC(=O)Nc1ccc2c(c1)C(=O)N([C@H](C)CO)C[C@H](C)[C@H](CN(C)C(=O)Cc1ccccc1)OCCCC[C@H](C)O2	0	106.0	0	0	0	0
CNC[C@H]1Oc2ccc(NC(=O)NC3CCCCC3)cc2CC(=O)N([C@@H](C)CO)C[C@@H]1C	0	0	-	-	-	-
CCCNC(=O)N1[C@@H](C#N)[C@@H](c2ccc(C#Cc3ccc(F)cc3)cc2)[C@@H]1CO	0	103	107	103	0	?
O=C(C[C@@H]1C[C@@H]2c3cc(NC(=O)CC4CC4)ccc3O[C@@H]2[C@@H](CO)O1)NCc1cccnc1	0	99.9	112.9	0	0	0
C[C@H]1CCCCO[C@H](CN(C)Cc2ccncc2)[C@@H](C)CN([C@@H](C)CO)C(=O)c2cc(NS(=O)(=O)c3cccs3)ccc2O1	0	0	-	-	-	-
COc1ccc(NC(=O)N(C)C[C@@H]2OCCCC[C@@H](C)Oc3ccc(NC(=O)Nc4ccc5c(c4)OCO5)cc3C(=O)N([C@H](C)CO)C[C@H]2C)cc1	0	0	-	-	-	-
CS(=O)(=O)N(CC1CCC1)C[C@H]1N[C@@H](CO)[C@H]1c1ccccc1	0	0	-	-	-	-
COCC(=O)N1CCCCN2[C@@H](CO)[C@@H](c3ccc(-c4ccc(C)cc4)cc3)[C@@H]2C1	0	107	0	0	0	26
COCC(=O)Nc1ccc2c(c1)OC[C@@H](C)N(Cc1ccccc1)C[C@@H](C)[C@@H](OC)CN(C)C2=O	0	0	-	-	-	-
O=C(Nc1ccc(F)cc1)N1CCCCN2[C@H](C1)[C@@H](c1ccc(-c3cccc(F)c3)cc1)[C@@H]2CO	0	0	-	-	-	-
C[C@@H]1CCCCO[C@H](CN(C)S(=O)(=O)c2ccc(Cl)cc2)[C@@H](C)CN([C@@H](C)CO)C(=O)c2cc(NS(=O)(=O)c3cccs3)ccc2O1	0	110.4	113.5	0	0	0
C[C@H](CO)N1C[C@H](C)[C@H](CN(C)C(=O)NC2CCCC2)Oc2ncc(-c3cccc(C(F)(F)F)c3)cc2C1=O	0	0	-	-	-	-
O=C(C[C@H]1CC[C@H](NC(=O)C2CC2)[C@@H](CO)O1)NCC1CC1	0	-	-	-	-	-
COc1ccc(-c2ccc3c(c2)O[C@@H](CN(C)CC2CCOCC2)[C@H](C)CN([C@@H](C)CO)S3(=O)=O)cc1	0	93	100	101	51	67
C[C@@H]1CN([C@@H](C)CO)C(=O)c2cc(NS(=O)(=O)c3cccs3)ccc2O[C@H]1CN(C)Cc1ccccc1	0	0	-	-	-	-
N#C[C@@H]1[C@H](c2ccc(-c3cccnc3)cc2)[C@H](CO)N1C(=O)Nc1ccc(F)cc1	0	0	-	-	-	-
C/C=C/c1ccc2c(c1)O[C@H](CN(C)C(=O)Nc1ccc(F)cc1)[C@@H](C)CN([C@H](C)CO)S2(=O)=O	0	0	-	-	-	-
C[C@@H]1CN([C@@H](C)CO)S(=O)(=O)c2ccc(C#CCC3CCCC3)cc2O[C@@H]1CN(C)C(=O)CC1CC1	0	120	0	0	0	107
CN1C(=O)c2cc(NC(=O)c3ccc(Cl)cc3)ccc2OC[C@H]2O[C@H](CC(=O)NCc3cccc(F)c3)CC[C@@H]21	0	0	-	-	-	-
C[C@H](CO)N1C[C@H](C)[C@H](CN(C)S(=O)(=O)c2cn(C)cn2)Oc2ccc(NC(=O)NC3CCCCC3)cc2CC1=O	0	0	-	-	-	-
C[C@H](CO)N1C[C@H](C)[C@@H](CN(C)S(=O)(=O)c2ccccc2)Oc2ncc(/C=C/c3ccccc3)cc2C1=O	0	125.4	107.6	0	0	0
CCCC(=O)Nc1ccc2c(c1)OC[C@@H](C)N(C(=O)c1ccccn1)C[C@H](C)[C@H](OC)CN(C)C2=O	-	0	-	-	-	-
O=C(C[C@H]1CC[C@@H](NC(=O)Cc2cccnc2)[C@@H](CO)O1)Nc1ccc(-c2ccccc2)cc1	-	0	-	-	-	-
C[C@H]1CN([C@@H](C)CO)C(=O)c2cc(NS(=O)(=O)c3ccc(F)cc3)ccc2O[C@@H]1CN(C)C(=O)Nc1ccc(C(F)(F)F)cc1	0	0	-	-	-	-
C[C@@H]1CN([C@H](C)CO)C(=O)c2cc(NS(=O)(=O)c3cccs3)ccc2O[C@@H](C)CCCCO[C@H]1CN(C)Cc1ccncc1	0	0	-	-	-	-
SMILES	C diff HTS	T cruzi growth-1	T cruzi growth-2	T cruzi growth-3	3T3 cytotox	3T3 cytotox 2
C[C@H](CO)N1C[C@H](C)[C@@H](CN(C)Cc2ccc(Cl)c(Cl)c2)Oc2ccc(N(C)C)cc2CC1=O	0	108.3	107.0	0	0	103.4
C[C@@H]1CN([C@@H](C)CO)S(=O)(=O)c2ccc(C#Cc3ccccc3)cc2O[C@@H]1CN(C)C(=O)Cc1ccccn1	0	0	-	-	-	-
CCCNC(=O)C[C@@H]1CC[C@H]2[C@@H](COC[C@@H](O)CN2C(=O)c2cccnc2)O1	0	0	-	-	-	-
CNC[C@H]1Oc2ccc(NC(=O)Cc3cn(C)c4ccccc34)cc2C(=O)N([C@H](C)CO)C[C@H]1C	0	0	-	-	-	-
Cc1ccc(S(=O)(=O)N2C[C@@H](O)COC[C@H]3O[C@@H](CC(=O)N[C@@H]4CCN(Cc5ccccc5)C4)CC[C@@H]32)cc1	-	98	0	0	0	0
CCS(=O)(=O)N1[C@H](CO)[C@@H](c2ccccc2)C12CN(C(=O)C1CC1)C2	0	-	-	-	-	-
OC[C@H]1[C@H](c2ccc(-c3ccc(F)cc3)cc2)[C@H]2CN(Cc3cccnc3)CCCCN21	0	0	-	-	-	-
O=C(C1CC1)N1CC[C@@H]2[C@@H](CO)Nc3ccc(-c4cccc(F)c4)cc3[C@@H]21	0	109	101	0	0	26
C[C@@H]1CN([C@@H](C)CO)C(=O)c2cc(Br)cnc2O[C@H]1CN(C)C(=O)c1ccccn1	0	-	-	-	-	-
COCC(=O)N(C)C[C@H]1Oc2cc(-c3ccc(F)cc3)ccc2S(=O)(=O)N([C@H](C)CO)C[C@@H]1C	0	0	-	-	-	-
COCC(=O)N1C[C@@H](C)[C@H](OC)CN(C)C(=O)c2cc(NC(=O)c3ccc(F)cc3)ccc2OC[C@@H]1C	0	0	-	-	-	-
COc1ccc(NC(=O)Nc2ccc3c(c2)C(=O)N([C@H](C)CO)C[C@@H](C)[C@H](CN(C)S(=O)(=O)c2cn(C)cn2)OCCCC[C@@H](C)O3)cc1	0	0	-	-	-	-
COc1ccccc1-c1ccc([C@H]2[C@H](CO)N3CCCCN(C(=O)CN4CCOCC4)C[C@@H]23)cc1	0	100.3	0	0	0	30.6
C[C@@H]1CCCCO[C@@H](CN(C)C(=O)Nc2ccc(C(F)(F)F)cc2)[C@H](C)CN([C@H](C)CO)C(=O)c2cc(NC(=O)Cc3ccccc3)ccc2O1	0	?	106	104	0	0
O=S(=O)(c1cccs1)N1CCCCN2[C@H](CO)[C@H](c3ccc(C4=CCCCC4)cc3)[C@H]2C1	0	105	107	0	0	104
